Laboratory results taken from PubChem BioAssay AID1063 (University of Pittsburgh Molecular Library Screening Center, 2008).
Hit rate of the full screen: of about 200,000 compounds, about 18,000 (9%) were called active. This is one part of a sample in which actives are shown more often than they occur. Rule as the data show it: active = inhibition above about 50%; inactive = the rest.

Test: antileishmanial activity against promastigotes – primary screen (AID 1063);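 also: promastigotes grown with compound for 44 hours at 28 °C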
Conditions: Leishmania major promastigotes, resazurin fluorescence viability; at 10 µM; stronger effect = higher value

| Compound | inhibition |
| --- | --- |
| COc1ccc(-n2cc(CN(C)Cc3n[nH]c(=O)[nH]3)c(-c3cccc(F)c3)n2)cc1 | 2.9% (inactive) |
| COc1ccccc1CC(=O)Nc1ccc(F)cc1F | -6.42% (inactive) |
| CN1CCN(Cc2nc3c(c(=O)n(C)c(=O)n3C)n2Cc2cccc3ccccc23)CC1 | 58.8% (active) |
| COc1ccc(CCNc2nc(-c3cccc(NC(C)=O)c3)cs2)cc1OC | 3.47% (inactive) |
| Cn1cnc([N+](=O)[O-])c1Nc1ccccc1O | -4.52% (inactive) |
| Cc1cc(N2CCN(C)CC2)nc2ccc(NC(=S)N3CCOCC3)cc12 | 6.8% (inactive) |
| O=C(CNC(=O)c1cc2c(s1)CCC2)Nc1ccccc1Br | -6.67% (inactive) |
| O=C(NCCSCc1ccccc1)c1ccc(Cl)c(S(=O)(=O)N2CCOCC2)c1 | 5.02% (inactive) |
| COC(c1ccccc1)c1nnc(CCC(=O)N2CCN(CCOc3ccccc3)CC2)o1 (stereo unspecified) | -4.38% (inactive) |
| c1cncc(-c2nnc3n2C2(CCCCC2)Cc2ccccc2-3)c1 | -0.67% (inactive) |
| COc1ccccc1CN(C)c1nnnn1-c1ccccc1 | 6.46% (inactive) |
| C=CCO/N=C/C1=C(O)C(C(=O)OC)C(C)(C)CC1=O (stereo unspecified) | -2.09% (inactive) |
| CCOc1ccccc1NC(=O)c1cccnc1 | -2.23% (inactive) |
| O=C(NCCc1ccccc1)/C(=C\c1ccc([N+](=O)[O-])cc1)NC(=O)c1ccccc1 | -2.32% (inactive) |
| Cc1cc(CNC(=O)c2cccc([N+](=O)[O-])c2)c2ccccc2n1 | 9.74% (inactive) |
| O=C(CCCN1C(=O)c2cccc3cccc(c23)C1=O)N1CCN(Cc2ccc3c(c2)OCO3)CC1 | 53.9% (active) |
| Cc1cccc(C(=O)N2CCc3c([nH]c4ccccc34)C2CC(C)C)n1 (stereo unspecified) | 31.8% (inactive) |
| O=C(Cc1cccs1)N1CCCC(c2nc(-c3ccc(S(=O)(=O)N4CCCC4)cc3)no2)C1 (stereo unspecified) | 95.1% (active) |
| CCC1CCCCN1S(=O)(=O)Cc1ccccc1Cl (stereo unspecified) | 3.99% (inactive) |
| COC(=O)c1cn(-c2ccccc2)nc1-c1cccnc1 | 1.77% (inactive) |
| Cc1ccc(NC(=O)NC2CCCCC2)cc1S(=O)(=O)N1CCOCC1 | 27.4% (inactive) |
| CC(=O)C1C(c2cccc(Oc3ccccc3)c2)NC(=O)NC1(O)C(F)(F)F (stereo unspecified) | -1.39% (inactive) |
| CCC(=O)N1c2ccccc2NC2=C(C(=O)CCC2)C1c1ccco1 (stereo unspecified) | 3.39% (inactive) |
| COc1ccccc1CNC(=O)CN1CCC(n2cnc3cc(F)ccc32)CC1 | 0.36% (inactive) |

| Compound | inhibition |
| --- | --- |
| O=C(/C=C/c1ccc(Cl)cc1)Nc1ccc(Br)cn1 | 0.77% (inactive) |
| Cc1c(/C=N\NC(=O)c2cc3ccccc3o2)c2ccccc2n1C | 9.72% (inactive) |
| CCOc1ccc(CN2CCCN(C)CC2)cc1 | 54.1% (active) |
| C=CCn1c(COc2ccc(F)cc2)nnc1SCC(=O)Nc1cccc(S(N)(=O)=O)c1 | 1.1% (inactive) |
| O=[N+]([O-])c1ccc(N/N=C2/CCCCC2c2ccccn2)c([N+](=O)[O-])c1 (stereo unspecified) | 2.5% (inactive) |
| Cc1cccc(C(=O)NNC(=O)c2cccc([N+](=O)[O-])c2)c1 | 4.56% (inactive) |
| Nc1ccc(C(=O)OCC(=O)NC2CCCc3ccccc32)cc1[N+](=O)[O-] (stereo unspecified) | -5.78% (inactive) |
| C/C=C/C=C/C(=O)OCC(=O)Nc1ccc(Cl)cc1 | 0.85% (inactive) |
| O=C(Nc1nc(-c2ccc(-c3ccccc3)cc2)cs1)c1cnccn1 | 47.8% (inactive) |
| CC1CCCCN1CC(=O)NCc1ccc2c(c1)OCO2 (stereo unspecified) | 4.4% (inactive) |
| C/C=C/c1ccc(OCCCCN2CCC(C)CC2)c(OC)c1 | 95.6% (active) |
| O=C(COc1ccccc1F)NNC(=O)c1ccc(N2CCCCC2)c([N+](=O)[O-])c1 | -1.27% (inactive) |
| Cc1ccc(-c2cn(S(=O)(=O)c3cccc([N+](=O)[O-])c3)nc2N)cc1 | 3.16% (inactive) |
| O=C(NNC(=S)Nc1ccc(Br)cc1Cl)c1ccco1 | 0.76% (inactive) |
| CC(NC(=O)Nc1ccccc1)C(c1cccs1)N1CCN(c2ccccc2)CC1 (stereo unspecified) | -1.95% (inactive) |
| COc1ccc2oc(=O)c(C(=O)N3CCCC3)cc2c1 | -7.26% (inactive) |
| O=S(=O)(Nc1cc(S(=O)(=O)N2CCOCC2)ccc1N1CCCC1)c1cccs1 | -3.24% (inactive) |
| COc1ccc(CCNC(=O)COC(=O)C2CCCCC2)cc1 | -2.53% (inactive) |
| Cn1cc(/C=C/c2nc3ccccc3c(=O)n2-c2cccc([N+](=O)[O-])c2)c2ccccc21 | 63.9% (active) |
| O=C(NCc1ccccc1)C1=C[C@@H](c2ccc(C(F)(F)F)cc2)C[C@@H](OCc2ccc(CO)cc2)O1 | 87% (active) |
| O=C(NCc1ccc2c(c1)OCO2)c1ccc2c(c1)C(=O)N(CC1CCCO1)C2=O (stereo unspecified) | -1.97% (inactive) |
| Cc1onc(-c2ccccc2)c1C(=O)NNC(=S)NC(=O)c1ccc(F)cc1 | -0.74% (inactive) |
| NC(=O)c1c(Nc2nc3c(F)cccc3s2)sc2c1CCCC2 | 0.33% (inactive) |
| Cc1cc(C(=O)N/N=C\C(Br)=C\c2ccccc2)c(C)o1 | 12.7% (inactive) |

| Compound | inhibition |
| --- | --- |
| COC(=O)c1ccccc1NC(=O)c1ccccc1NS(C)(=O)=O | -0.37% (inactive) |
| Cc1ccc(C(C(=O)NC2CCCC2)N(Cc2ccco2)C(=O)CCC(=O)Nc2ccccn2)cc1 (stereo unspecified) | -1.72% (inactive) |
| CCn1ccnc1CN1CCCC(C(=O)c2ccc3c4c(cccc24)CC3)C1 (stereo unspecified) | 40% (inactive) |
| CCOC(=O)CN(C)Cc1c[nH]c2ccccc12 | -1.3% (inactive) |
| CCc1ccc(N2CC(O)=C(c3nc4ccccc4c(=O)[nH]3)C2=N)cc1 | -1.01% (inactive) |
| COc1ccc(C2C(C#N)=C(N)N(c3ncn[nH]3)C3=C2C(=O)CCC3)cc1 (stereo unspecified) | -5.04% (inactive) |
| CCCC(=O)C1CCN(Cc2ccccc2)CC1 | 82.8% (active) |
| CN(C)c1ccc(/C=N/NC(=O)c2ccc(Cn3cc(Br)cn3)o2)cc1 | 3.04% (inactive) |
| CCCC/S(C)=N/S(=O)(=O)c1ccc(C)cc1 (stereo unspecified) | -10.2% (inactive) |
| Cc1ccc(NC(=O)CN2CCc3ccccc3C2)cc1 | -2.33% (inactive) |
| COc1ccc(C2C(C#N)=C(N)Oc3n[nH]c(C)c32)cc1CN1CCN(c2ccc(F)cc2)CC1 (stereo unspecified) | 60.8% (active) |
| Cc1ccnc2nc(C(=O)OCC(=O)N(CC(C)C)CC(C)C)nn12 | 4.48% (inactive) |
| O=C(Cc1ccccc1Cl)N1CCN(c2ccccn2)CC1 | -2.27% (inactive) |
| Cc1ccc(O)c(NC(=S)NC(=O)COc2ccc(Br)cc2)c1 | -2.21% (inactive) |
| O=C(Nc1cccc(CCc2ccccn2)c1)c1ccc(Cl)cc1 | 2.49% (inactive) |
| O=[N+]([O-])c1ccc(NCCCN2CCOCC2)c(Cl)c1 | 90.3% (active) |
| O=C(NNC(=O)c1cc2c(s1)CCCC2)c1ccccc1 | 78.1% (active) |
| CCOC(=O)Cn1c(=O)oc2cc(S(=O)(=O)NCC3CCCO3)ccc21 (stereo unspecified) | -5.87% (inactive) |
| CC1Cc2ccccc2N1C(=O)CSc1nnc(-c2ccc(S(=O)(=O)N3CCCC3)cc2)n1C (stereo unspecified) | 97.9% (active) |
| COc1ccc(-c2nnc(SC(=O)N3c4ccccc4Sc4ccccc43)o2)cc1 | 84.1% (active) |
| CCN1CCN(Cc2nc3c(c(=O)n(C)c(=O)n3C)n2CC(=O)c2ccccc2)CC1 | 1.75% (inactive) |
| COCc1c(C(=O)OCc2c(C)noc2C)oc2ccccc12 | -3.77% (inactive) |
| CN1C(=O)/C(=C\c2cc(Br)cs2)c2ccccc21 | 13.9% (inactive) |
| NC1=NC2(CCCCC2)N(c2ccc(F)cc2F)C(N)=N1 | -5.15% (inactive) |

| Compound | inhibition |
| --- | --- |
| CC(C)OCCCNC(=O)c1ccc(C2SCC(=O)N2Cc2ccco2)cc1 (stereo unspecified) | -3.9% (inactive) |
| COc1cccc(CNC(=O)CCC2CCCN(Cc3ccc(OC(F)F)cc3)C2)c1 (stereo unspecified) | 98.5% (active) |
| COc1ccc(C2C(C(=O)Nc3ccccc3OC)=C(C)Nc3nnnn32)c(OC)c1 (stereo unspecified) | 15.1% (inactive) |
| Cc1[nH]c2ccccc2c1CCN(Cc1cccs1)C(=S)NC(C)(C)C | -1.09% (inactive) |
| O=C(CCN1C(=O)c2ccccc2C1=O)Nc1cccc(F)c1 | 89.8% (active) |
| CC(=O)Nc1ccc(S(=O)(=O)NC2(C(F)(F)F)C(=O)NC(C)=C2C#N)cc1 (stereo unspecified) | -4.23% (inactive) |
| Cc1cccc(OCCC(=O)Nc2cc(S(=O)(=O)N3CCCCC3)ccc2N2CCOCC2)c1 | 22% (inactive) |
| COCCNC(=O)c1ccc(N2CCC3(CC2)OCCO3)c([N+](=O)[O-])c1 | 73.7% (active) |
| Cn1c(=O)c2c(nc(N3CCCCCC3)n2CC(O)COc2ccc(Cl)cc2)n(C)c1=O (stereo unspecified) | 56.5% (active) |
| c1ccc(-c2noc(-c3cccs3)n2)nc1 | -1.93% (inactive) |
| Cc1ccc(-c2csc(-c3c[nH]c4ccccc34)n2)cc1 | -3.69% (inactive) |
| COC(=O)c1ccc(NCC(=O)N2CCCCCC2)cc1 | -4.15% (inactive) |
| CCO/C=C1\C(=O)N(c2ccc(OCC)cc2)C(=O)c2ccccc21 | 0.41% (inactive) |
| Cn1c(=O)c2c(nc(NCCc3ccccc3)n2Cc2ccccc2)n(C)c1=O | 15.1% (inactive) |
| COc1ccc(OCC(O)CNC(=O)Nc2ccc(Cl)cc2)cc1 (stereo unspecified) | -4.73% (inactive) |
| Clc1ccc(-c2nnc(-c3ccccc3)nc2N2CCSCC2)cc1 | 58.6% (active) |
| OC(COc1ccc(CN2CCSCC2)cc1)CN1CCCCC1 (stereo unspecified) | 19% (inactive) |
| Cc1cccc(C)c1NC(=O)CSc1nnc(-c2ccccc2)n1Cc1ccc2c(c1)OCO2 | 53.4% (active) |
| O=C(Nc1ccc2nc3n(c(=O)c2c1)CCCCC3)c1ccccc1Cl | 0.22% (inactive) |
| COc1ccccc1N(C)S(=O)(=O)c1ccc(C(=O)N2CCC(C(N)=O)CC2)cc1 | 3.34% (inactive) |
| COc1ccc(CNC(=O)CN(Cc2ccc(Cl)cc2)S(C)(=O)=O)cc1 | 57.5% (active) |
| Cc1ccc(-c2n[nH]c(=S)n2/N=C/c2cc3c(cc2[N+](=O)[O-])OCO3)cc1 | -0.37% (inactive) |
| CSc1ncccc1C(=O)N1CCCC(CCC(=O)NCc2ccccc2F)C1 (stereo unspecified) | -5.49% (inactive) |
| CCN(CC)S(=O)(=O)c1ccc(Cl)c(C(=O)NC(C)C(c2cccs2)N2CCCC2)c1 (stereo unspecified) | 10.7% (inactive) |
